High-throughput results deposited in PubChem by National Center for Advancing Translational Sciences (NCATS).
This is a sample that favours compounds with a hit; in the whole collection about 8.9% have one here.
IMPase cell inh = cell-permeable inhibitors of inositol monophosphatase (IMPase); P97697; CHO-M1 cells, IP1 accumulation, HTRF TR-FRET ratio; inhibition (IP1 accumulation), % at 46.1 µM; 120,000 tested, under 10 active; active = well fitted curve in the direction sought with a large enough effect in the signal ratio, not every such curve was filed as active; inconclusive = small, poorly fitted or top-dose-only effect, or a change in a side signal; inactive = no such curve, though single readings can be large or run the other way; the % refers to the signal ratio;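 note: cells stimulated with carbachol in lithium chloride buffer; higher means more IMPase inhibition seen as more IP1 and lower FRET ratio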
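Seeded CHO-M1 cells were dosed with compound at up to 46 uM, stimulated with carbachol for 30 min, then lysed in IP-One detection reagents. Higher IP1 lowers the TR-FRET signal.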
ALOX12 inhib = blocks human 12-lipoxygenase activity. P18054. purified 12-hLO, xylenol orange hydroperoxide absorbance. Potency, µM (top dose mostly 57.1 µM), actives largely listed as inhibitors. 150,000 tested, 0.12% active. AID 1452; note: nearly all actives have a fitted effect of over 55% in size
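Lipoxygenase turnover measured by absorbance at 573 and 405 nm after Fe-XO development. Human 12hLO 150 nM, arachidonate 40 uM, pH 7.0 Hepes buffer with detergent; 15 min compound preincubation, 30 min reaction.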
HPGD block = blocks human HPGD enzyme activity; AID 894; Potency, µM, hits mostly inhibitors; purified HPGD, NADH fluorescence kinetic, PGE2 substrate; 150,000 tested, 4.3% active; P15428; active = well fitted inhibition curve with a large enough effect, not every such curve was filed as active; inconclusive = small, poorly fitted or top-dose-only effect, or another doubt; inactive = no such curve, though single readings can be large or run the other way
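20 nM HPGD preincubated 15 min at room temperature with compound in 50 mM Tris-HCl pH 8, 0.01% Tween 20. Started with 1 mM NAD+ and 30 uM prostaglandin E2; NADH fluorescence (360/450 nm) read 5 times over 30-s intervals, last minus first.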
NPSR antagonist = neuropeptide S receptor (human) antagonism, cAMP; Q6W5P4; CHO-NPSR cells, cAMP TR-FRET, antagonist mode; Potency, µM (doses to about 38.3 µM), actives largely listed as inhibitors; 220,000 tested, 1% active; note: nearly all actives have a fitted effect of over 50% in size
Target sequence (Q6W5P4 whole entry, looked up): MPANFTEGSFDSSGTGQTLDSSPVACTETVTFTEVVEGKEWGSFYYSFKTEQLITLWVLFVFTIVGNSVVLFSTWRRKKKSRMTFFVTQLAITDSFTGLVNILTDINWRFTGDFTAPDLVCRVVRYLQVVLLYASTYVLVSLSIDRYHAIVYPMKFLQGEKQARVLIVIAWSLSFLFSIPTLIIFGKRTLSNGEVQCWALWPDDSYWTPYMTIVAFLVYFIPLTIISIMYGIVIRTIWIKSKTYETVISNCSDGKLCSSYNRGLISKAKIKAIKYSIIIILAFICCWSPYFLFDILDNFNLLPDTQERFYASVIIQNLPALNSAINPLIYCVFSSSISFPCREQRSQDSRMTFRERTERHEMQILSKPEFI
ALDH1A1 inh = inhibitors of human aldehyde dehydrogenase 1A1; Potency, µM (titrated, usually from 75.3 µM), most hits filed as inhibitors; AID 1030; 220,000 tested, 7.3% active; P00352; Purified ALDH1A1, NADH fluorescence, propionaldehyde substrate; active = well fitted inhibition curve with a large enough effect, not every such curve was filed as active; inconclusive = small, poorly fitted or top-dose-only effect, or another doubt; inactive = no such curve, though single readings can be large or run the other way
IMPase Li cell = cell-permeable IMPase inhibitors with lithium potentiation; Potency, µM (top dose mostly 59.4 µM), usual class: inhibitors; 210,000 tested, 0.35% active; AID 1457; CHO-M1 cells, IP1 TR-FRET (IP-One), carbachol + lithium;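 note: IP1 builds up when IMPase is blocked and the TR-FRET signal falls; nearly all actives have a fitted effect of over 50% in size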
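IP1 accumulation measured by competitive TR-FRET in lysed CHO-M1 cells after 30 min compound exposure at 37C, with a small lithium addition to potentiate weak responses. Hill-equation AC50 from ratio and donor-channel data.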
A number is an active result; n = inactive; u = inconclusive; x = no result given; ! = not confirmed by another sample; [ ] = remark or other dose. Unless noted, calls come from the whole dose curve; as a rule, active = well fitted curve in the direction sought with a large enough effect; inconclusive = small, poorly fitted or top-dose-only effect, or another doubt; inactive = no such curve, though single readings can be large; an effect the other way counts as inactive or inconclusive.

SMILES	IMPase cell inh	ALOX12 inhib	HPGD block	NPSR antagonist	ALDH1A1 inh	IMPase Li cell
CC1CCc2c(sc(NC(=O)Cn3nc(C(F)(F)F)c4c3CCCCC4)c2C#N)C1 (stereo unspecified)	n	n	35.5µM	n	25.1µM	n
O=C(NCCCNCc1ccccc1)c1ccncc1	n	n	n	n	2µM	n
Cc1cccc(-n2c(C)cc(/C=N/n3cnnc3)c2C)c1	n	n	n	n	u	n
COc1cccc2sc(N3CCN(c4nc5ccccc5s4)CC3)nc12	n	n	x	n	14.1µM	x
O=C1CCCCCC1C1(O)C(=O)Nc2ccc(Br)cc21 (stereo unspecified)	n	n	n	n	n	n
Cc1ccc(Nc2nc(N)nc(CN3CCN(C(=O)c4ccco4)CC3)n2)cc1Cl	n	n	n	u	7.94µM	n
CCOC(=O)c1c(C)[nH]c(C)c1C(=O)CSc1nnnn1-c1ccccc1	n	n	n	n	31.6µM	n
S=c1[nH]nc(-c2ccco2)n1-c1ccc(Cl)cc1	x	x	x	n	n	n
CNC(=S)NNC(=O)c1cccc(C(F)(F)F)c1	n	n	n	n	n	n
Nc1ccc(S(=O)(=O)Nc2ccnn2-c2ccccc2)cc1	n	n	n	u	n	n
CCOc1ccc2nc(NC(=O)CN3CCC(n4nnc5cc(C(F)(F)F)ccc54)CC3)sc2c1	n	n	n	n	n	n
COc1cc2c(cc1OC)C(=S)NC(C)(C)C2	n	n	n	n	25µM	n
O=C(O)c1cn(Cc2ccccn2)c(=O)c2ccccc12	x	x	x	n	n	n
N#CCCN(Cc1cccnc1)C(=S)NC(=O)c1ccco1	x	x	x	n	11µM	n
N#CCSc1nc2cc(C(=O)N3CCC(C(N)=O)CC3)ccc2c2nc3ccccc3n12	n	n	n	n	28µM	n
Cn1nnnc1SCC(=O)Nc1ccccc1Cl	n	n	n	n	n	n
COc1cc(-c2cc(=O)c3ccccc3o2)ccc1O	n	n	35.5µM	n	n	n
CCC(Sc1nc(C)cc(=O)[nH]1)C(=O)Nc1sc2c(c1C#N)CCCC2 (stereo unspecified)	n	n	n	n	u	n
O=C(O)[C@H]1CCCC[C@@H]1c1c2ccc(=O)c(O)c-2oc2c(O)c(O)ccc12	x	n[11.4 µM]	4.5µM	x	n[13.5 µM]	n
O=C(Nc1ccc2c(c1)OCCO2)c1ccc(Br)o1	n	n	28.2µM	n	u	n
Cc1ccc(C(c2nnnn2CC2CCCO2)N2CCN(C(=O)c3ccco3)CC2)cc1 (stereo unspecified)	n	n	n	n	15.8µM	n
CC(C)(C)c1ccc(Oc2ccc(NC(=O)c3ccco3)cn2)cc1	x	x	x	n[7.67 µM]	x	x
CCOC(=O)C1CCN(CC(=O)NC(=O)NC2CCCCC2)CC1	x	x	x	n	n	n
O=C1CC(N2CCN(c3ccc(O)cc3)CC2)C(=O)N1Cc1cccs1 (stereo unspecified)	n	n	n	n	25µM	n
COc1ccc(-c2nc(CN3CCN(c4ccccc4OC)CC3)c(C)o2)cc1	x	x	x	n	n	n
SMILES	IMPase cell inh	ALOX12 inhib	HPGD block	NPSR antagonist	ALDH1A1 inh	IMPase Li cell
O=C(O)c1cc(N=Nc2ccc([N+](=O)[O-])cc2)ccc1O	x	n[11.4 µM]	n	x	22µM!	n
CCCCn1nnnc1SCC(=O)Nc1ccc(N(C)C)cc1	n	n	n	n	25µM	n
OC(CN1CCN(c2ccccc2)CC1)c1ccc2c(c1)CCN2 (stereo unspecified)	n	n	n	n	7.1µM	n
CCC(=O)Nc1cccc(NC(=S)NC(=O)c2cccc(C)c2)c1	x	u	n	n	25µM	n
CCN(CC)Cc1c(O)c(Cl)cc2c3c(c(=O)oc12)CCCC3	n	n	u	n	u	13µM
CCc1cc2ccc(C)cc2nc1SCC(=O)N1CCN(C(=O)c2ccco2)CC1	n	n	u	n	10µM	n
Cc1cccc(C(=O)c2c(N)sc3c2CCC(C)C3)c1 (stereo unspecified)	n	n	x	n	7.9µM	x
COc1ccc(C2C(C#N)=C(N)Nc3onc(C(C)(C)C)c32)c(OC)c1 (stereo unspecified)	x	n	n	n	n	n
O=C(CN(CCc1ccccc1)C(=O)CN1C(=O)COc2ccccc21)NCc1ccco1	n	n	n	n	8.91µM	n
Cc1ccc(C=Nc2cccnc2N)cc1	x	n	n	n	u	n
